# Assay results reported in PubChem BioAssay (NCI).
# Compounds without any hit were thinned out: in the full panel of roughly 83,000, 20% have a hit.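 Single-dose data. Exposure time 48 hours. Values below 10 considered active.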 Unmarked numbers belong to inactive results. Calls of active or inactive are those of the source.
# Tests used:
# Assay in all cases: NCI-60 one-dose screen, 48 h (100 = growth as untreated, 0 = no growth, -100 = all killed)
# Settings in all cases: 10 µM unless noted
# [1] = tested on: NCI-H322M lung
# [2] = tested on: HOP-62 NSCLC
# [3] = tested on: NCI-H460 lung
# [4] = tested on: HOP-92 NSCLC
# [5] = tested on: NCI-H522 lung
# [6] = tested on: A549/ATCC NSCLC
# [7] = tested on: 786-0 renal
# [8] = tested on: COLO 205 colon
# [9] = tested on: DU-145 prostate
# [10] = tested on: K-562 leukemia
# [11] = tested on: MALME-3M melanoma
# [12] = tested on: MDA-MB-231 breast
# [13] = tested on: RXF 393 renal
# [14] = tested on: SF-268 CNS
# [15] = tested on: SF-295 CNS
# [16] = tested on: SF-539 CNS
# [17] = tested on: UACC-257 melanoma
# [18] = tested on: M14 melanoma
# [19] = tested on: HCT-15 colon
SMILES,growth [1],growth [2] [%],growth [3],growth [4],growth [5],growth [6] [%],growth [7] [%],growth [8] [%],growth [9],growth [10],growth [11],growth [12],growth [13],growth [14] [%],growth [15],growth [16],growth [17] [%],growth [18],growth [19]
C=C1CC[C@H]2[C@@](C)(CCC3OC(c4ccc(OCc5cn(C6CC(OC(C)=O)C(OC(C)=O)C(COC(C)=O)O6)nn5)cc4)OC[C@]32C)[C@@H]1/C=C/C1=CCOC1=O (stereo not given in full),100%,85.5,85.8%,65.6%,82.2%,82.8,95.1,82.3,90%,38.8%,58%,77.9%,103%,90.3,61%,84.8%,61.6,93.9%,77.2%
N#Cc1ccc(/C=N/NC(=O)c2[nH]c3ccc(Br)cc3c2-c2ccccc2)s1,45.9%,26.9,3.12% (active),33.9%,-22.7% (active),22.4,10.2,,19.3%,8.83% (active),50.1%,22.1%,56%,30,11.7%,2.47% (active),40.9,9% (active),8.95% (active)
CN1C(=S)N(C)C2C1NN=C1SC(c3ccccc3)=CC(=O)N12 (stereo not given),104%,109,103%,72.8%,87.2%,93.7,98,111,106%,57.4%,97.7%,83.3%,97.8%,108,98%,90.8%,99,101%,89.5%
COC(=O)C(C)NS(=O)(=O)/N=C1\NC(=O)NC1=C(Cl)Cl (stereo not given),102%,111,113%,107%,101%,105,103,115,109%,104%,99%,106%,124%,98.2,103%,95.7%,99.7,94.7%,102%
Cc1cccc2sc(/N=C(\N)C(Br)Br)nc12,48.8%,67,1.4% (active),47.6%,-76% (active),37.4,31.6,27,4.67% (active),4.43% (active),-53.6% (active),6.18% (active),-22.5% (active),72.4,29%,8.75% (active),67.8,32.6%,-36.5% (active)
Cc1cccc(/C=C/c2nn3c(-c4ccco4)nnc3s2)c1,94.4%,100,102%,119%,95.2%,95.3,97.6,,105%,93%,96.9%,98.2%,111%,105,94.5%,94.9%,98.3,101%,88.1%
Nc1cc(-c2c[nH]c3ccc(F)cc23)nc2cc(-c3c[nH]c4ccc(F)cc34)nn12,94.1%,101,32.2%,83.5%,90.3%,79.5,66.3,118,72.7%,0.113% (active),94.9%,70.6%,128%,91.8,85.4%,87.4%,116,79.3%,31%
C[C@@H](Nc1c(C#N)cnc2ccc(-c3cnc(N)nc3)cc12)c1ccccc1,-6.52% (active),31.1,13.3%,-10.5% (active),-2.38% (active),15.8,13.5,17.3,12.8%,16.2%,8.07% (active),17.9%,-4.27% (active),16.5,2.02% (active),3.05% (active),33.5,21.3%,9.79% (active)
